Data from PubChem BioAssay AID1851 (National Center for Advancing Translational Sciences (NCATS), 2009).
In all, about 16,000 compounds went through this assay and about 5,100 (32%) were called active. Not shown: some 25% with an inconclusive outcome. The list shows a part of the results. Unmarked numbers belong to inactive results. The call rests on the fitted dose curve; in most records, active means well fitted curve in the direction sought with a large enough effect; inconclusive means small, poorly fitted or top-dose-only effect, or effect the other way; inactive means no such curve, though single readings can be large or run the other way.

target: Cytochrome P450 3A4 (Homo sapiens) (UniProt P08684); test: Cytochrome panel assay with activity outcomes; settings: recombinant CYP, pro-luciferin dealkylation, luminescence, p450-cyp3a4; series mostly up to 57.1 µM; activity, negative = inhibition: at the top concentration
On the % scale 0 is the no-effect control and ±100 the full control effect.

Cytochrome P450 3A4 (Homo sapiens), sequence (P08684 whole entry, looked up): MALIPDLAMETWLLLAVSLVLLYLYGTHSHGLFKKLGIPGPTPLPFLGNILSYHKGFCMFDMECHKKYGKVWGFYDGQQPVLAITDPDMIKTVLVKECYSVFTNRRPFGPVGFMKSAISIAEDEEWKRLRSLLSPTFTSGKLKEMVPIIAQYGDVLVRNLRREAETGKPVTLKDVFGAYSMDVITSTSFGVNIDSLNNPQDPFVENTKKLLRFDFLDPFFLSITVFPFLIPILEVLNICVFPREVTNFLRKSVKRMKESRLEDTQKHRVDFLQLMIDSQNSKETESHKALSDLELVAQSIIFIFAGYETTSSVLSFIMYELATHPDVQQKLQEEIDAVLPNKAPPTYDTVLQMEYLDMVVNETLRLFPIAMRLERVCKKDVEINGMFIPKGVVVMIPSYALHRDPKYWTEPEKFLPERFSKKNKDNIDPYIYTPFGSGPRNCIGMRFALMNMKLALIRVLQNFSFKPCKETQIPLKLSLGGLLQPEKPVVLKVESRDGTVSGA

SMILES | AC50 | activity, negative = inhibition
CCn1ncc(/C=C/C(=O)NCc2cn(C)nc2C)c1C | – | -2.52%
COc1ccc(C(=O)Nc2ccc3c(c2)nc(CN2CCN(C(C)=O)CC2)n3C)cc1 | – | -0.562% [at 2.29 µM]
O=S(=O)(C[C@H](O)C(Cl)(Cl)Cl)NNc1ccccc1 | – | -15.6% [at 11.4 µM]
Fc1ccc(COc2ccc(Br)cc2CNCc2ccncc2)cc1 | 0.562 µM (active) | –
CCOC(=O)CCN1C(=O)[C@H]2[C@H]3[C@H](O)[C@H](O)C/C(=N/OC[C@@H](O)COCc4ccco4)[C@@H]3CC[C@@H]2C1=O | – | -16.7% [at 11.4 µM]
CC(C(=O)Nc1ccccc1Sc1ccccc1)N(c1ccccc1)S(C)(=O)=O (configuration not stated) | 5.01 µM (active) | –
O=C(N/C(=C/c1ccc(Br)cc1)c1nc2ccccc2[nH]1)c1ccco1 | 1.58 µM (active) | –
Cn1c(=O)n(-c2ccc(Cl)cc2)c(=O)c2c3c(sc21)COC(C)(C)C3 | – | 3.78%
Cc1nc2ccccc2n1CC(=O)N/N=C\c1ccccn1 | – | -14.7%
Cc1ccc(S(=O)(=O)N(CC(=O)NCCC2=CCCCC2)Cc2ccccc2F)cc1 | – | -9.36% [at 2.29 µM]
N[C@@H](C(=O)O)c1ccc(P(=O)(O)O)cc1 | – | -17.9%
COc1ccc(N(C(=O)COc2ccccc2OC)S(=O)(=O)c2ccc(C)cc2)cc1 | 25.1 µM (active) | –
CCCNC(=O)N1N=C(c2ccc(N)cc2)c2cc3c(cc2[C@H]1C)OCO3 | 1.26 µM (active) | –
COc1ccc(C(=O)Nc2cc(OC)cc(OC)c2)cc1 | 14.1 µM (active) | –
O=C(Nc1ccc2nc(SCc3ccc(Cl)cc3)sc2c1)c1ccccc1C(=O)N1CCOCC1 | 7.94 µM (active) | –
COCCn1c(=O)c(-c2cccc(C#N)c2)nc2cnc(N(C)C)nc21 | – | -19.3%
NS(=O)(=O)c1cccc2c1c([N+](=O)[O-])cc1nc(O)c(O)nc12 | inactive | –
CC(C)N1CCN(c2ccncc2S(=O)(=O)N2CCCCC2)CC1 | 3.16 µM (active) | –
COc1ccc(NC2=NCC(=O)N2Cc2cccs2)cc1 | 14.1 µM (active) | –
O=C(CSc1nnc(CNc2ccc(F)cc2)o1)N1c2ccccc2Sc2ccccc21 | 7.08 µM (active) | –
O=S(=O)(c1ccc(Cl)cc1)c1cnc(-c2cccnc2)nc1-c1ccccc1 | 8.91 µM (active) | –
CC(C)(CCc1nc2ccccc2[nH]1)C(=O)O | – | -1.06% [at 11.4 µM]
CN1CCCC[C@@H]1CCN1CCCCC1 | – | -2.94% [at 11.4 µM]

SMILES | AC50 | activity, negative = inhibition
O=C(Nc1ccc2oc(=O)c(C(=O)O)cc2c1)Oc1ccccc1 | – | -5.24% [at 11.4 µM]
COc1ccc(Sc2nc3ccccc3n3c(C(F)(F)F)nnc23)cc1 | – | -0.72% [at 11.4 µM]
CC(C)(C)NS(=O)(=O)c1ccc(NC(=O)C(Sc2ccccc2)c2ccccc2)cc1 (configuration not stated) | 14.1 µM (active) | –
CCC/C=C(\CCC)C(NC(=O)Oc1ccc(F)cc1)c1ccc(C(=O)OC)cc1 (configuration not stated) | – | -19.3%
CCOC(=O)N1CCC(NC(=O)CS(=O)(=O)Cc2nc(-c3cccc(OC)c3)oc2C)CC1 | 7.08 µM (active) | –
Cc1noc(C)c1-c1nccc(NCc2cccs2)n1 | 15.8 µM (active) | –
COC(=O)c1ccc(Cl)c(NC(=O)c2ccc(-c3ccccc3)cc2)c1 | – | 0.213% [at 2.29 µM]
CN(C(=O)COc1cccc(Br)c1)C1CCS(=O)(=O)C1 (configuration not stated) | – | -25.4%
O=C(O)[C@@H]1[C@@H](C(=O)NCc2cccnc2)[C@@H]2C=C[C@@H]1O2 | – | -21.1% [at 11.4 µM]
Clc1ccc2c(NC3CCC(N4CCCCC4)CC3)ccnc2c1 (configuration not stated) | – | -1.29% [at 11.4 µM]
O=C(Nc1nnc(CCS(=O)(=O)c2ccc(Br)cc2)s1)c1ccc([N+](=O)[O-])cc1 | – | -8.9% [at 2.29 µM]
Cc1ccc(/C=N/NC(=O)CSc2nc3nc(C)cc(C)n3n2)cc1 | 15.8 µM (active) | –
Cc1ccc(CSc2nc3c(c(SCC(=O)O)n2)CCCC3)cc1 | – | 8.65%
CC(=O)Nc1ccc(NC(=O)C/C(C)=N/NC(=O)C(=O)N2CCCC2)cc1 | – | -6.22%
c1ccc(-c2csc3ncn4cnnc4c23)cc1 | – | -24.1%
COc1ccc(NC(=O)N2CCCC3(CCNCC3)C2)cc1 | 25.1 µM (active) | –
CC(C)(CO)Cc1cc(C(C)(C)C)c(O)c(C(C)(C)C)c1 | 2.51 µM (active) | –
Nc1ccc(S(=O)(=O)Nc2ccccn2)cc1 | – | -11.6% [at 25.6 µM]
COC(=O)Cn1c(=N)n(CCN2CCCCC2)c2ccccc21 | – | 1.03%
O=C(NCC1COc2ccccc2O1)C1C2C=CC3(CN(Cc4cccs4)C(=O)C13)O2 (configuration not stated) | – | -13.1% [at 2.29 µM]
COc1ccc(C(=O)N/N=C2/SCC(=O)N2Cc2ccc3c(c2)OCO3)cc1OC | 1.12 µM (active) | –
Cc1[nH]c2ccccc2c1/C=C/c1cc[n+](C)cc1 | inactive | –
CC(=O)Nc1ccc2c(c1)OCCOCCOc1cc(NC(C)=O)ccc1OCCOCCOCCO2 | – | -17.9%

SMILES | AC50 | activity, negative = inhibition
COc1ncc2nc(-c3ccc(Cl)cc3)c(=O)n(C[C@H]3CCCO3)c2n1 | 10 µM (active) | –
NS(=O)(=O)c1cc2c(cc1Cl)NC(CSCc1ccccc1)=NS2(=O)=O | 12.6 µM (active) | –
CCc1nc(SCC(=O)c2ccc(Cl)s2)c2oc3ccccc3c2n1 | 7.94 µM (active) | –
CC(=O)N1c2ccc(S(=O)(=O)CCC(=O)O)cc2CC1C (configuration not stated) | – | -7.01%
COc1cccc2cc(C(=O)CC3(O)C(=O)N(Cc4ccccc4)c4ccccc43)c(=O)oc12 (configuration not stated) | 7.08 µM (active) | –
OC(CN1CCCCC1)CN1CCCCC1 | – | 12.3%
CCCS(=O)(=O)N1CCCC(C(=O)NCCCOC(C)C)C1 (configuration not stated) | – | -4.73%
O=C(CN(CC1CCCO1)C(=O)CNS(=O)(=O)c1ccc(Cl)cc1)NCCc1ccccc1 (configuration not stated) | 11.2 µM (active) | –
CCOC(=O)CCN1C(=O)[C@H]2[C@H]3[C@H](O)[C@H](O)C/C(=N/OC/C=C(\C)CCC=C(C)C)[C@@H]3CC[C@@H]2C1=O | – | -25.9% [at 11.4 µM]
CCCc1nnc(NC(=O)CN2C(=O)C3C4C=CC(C4)C3C2=O)s1 (configuration not stated) | 12.6 µM (active) | –
Cc1cnc(CNc2ncncc2-c2ccccc2CN(C)C)cn1 | 3.16 µM (active) | –
COc1ccc(C(=O)/C=C2/c3ccccc3CC(C)(C)N2C)cc1 | 7.08 µM (active) | –
CCC(C)NC(=O)C1CC(c2ccc(OC)cc2)=NO1 (configuration not stated) | – | 20.4%
Cc1ccc(SCCNC(=O)c2ccc(C)c(S(=O)(=O)Nc3ccccc3C)c2)cc1 | 0.631 µM (active) | –
Cc1ccc(/C=N\Nc2nc3ccc(Cl)cc3[nH]2)o1 | 8.91 µM (active) | –
CCOC(=O)c1[nH]c2ccc(Cl)cc2c1-c1ccccc1 | – | 18.9%
Nc1nc(-c2ccc3ccccc3c2)cc(-c2cc(-c3ccc4ccccc4c3)nc(N)n2)n1 | – | -3.3% [at 11.4 µM]
COCCn1c(=O)c(-c2ccc(OC)cc2)nc2cnc(N3CCOCC3)nc21 | – | -11.4%
COc1cccc(NC(=S)NN2CCN(C)CC2)c1 | – | -3.66%
Cc1nc2c3cnn(-c4ccc(C)c(C)c4)c3ncn2n1 | 17.8 µM (active) | –
COc1ccccc1OCC(=O)NNC(=O)c1cnccn1 | – | 16% [at 2.29 µM]
c1coc(CN2CCN(C(c3cccs3)c3nnnn3C3CCCC3)CC2)c1 (configuration not stated) | 14.1 µM (active) | –
Cc1ccc(NC(=O)c2cc([N+](=O)[O-])ccc2NCc2cccnc2)cc1Cl | 3.98 µM (active) | –

SMILES | AC50 | activity, negative = inhibition
COc1ccc(-c2cc(C3CCN(c4cc(Cl)nc(N)n4)CC3)[nH]n2)cc1 | 28.2 µM (active) | –
O=C(N/N=C/c1ccco1)c1ccccn1 | – | -1.69%
CCC1(C)Nc2ccccc2C(=O)N1O (configuration not stated) | – | 8.28%
CC(C)NC1(C(N)=O)CCN(Cc2ccccc2)CC1 | – | -7.69% [at 11.4 µM]
Cc1ccnc(NCn2nnc3ccccc32)c1 | – | -7.54%
CCc1ccc(-c2ccc(C(=O)C(F)(F)F)[nH]2)cc1 | – | 13.7%
O=C(c1csnn1)N1CCC2(CC1)CN(Cc1cc(C(F)(F)F)cc(C(F)(F)F)c1)C2 | – | -23.4%
c1cncc(-c2ccc3ncnc(NCCN4CCOCC4)c3c2)c1 | 12.6 µM (active) | –
c1cncc(-c2cncnc2NCc2cccs2)c1 | 2 µM (active) | –
O=C(Nc1cccc(Cl)c1)N1CCN2C(=O)c3ccccc3C12c1ccccc1 (configuration not stated) | – | -22.9% [at 2.29 µM]
O=C(O)c1cc(-c2ccc(-c3ccc(-c4cc(C(=O)O)c5cc(Cl)ccc5n4)cc3)cc2)nc2ccc(Cl)cc12 | – | 24.9% [at 11.4 µM]
c1ccc(CCN2CCN=C2Cc2ccccc2)cc1 | – | 7.9% [at 11.4 µM]
Cc1cc(C)c(O)c(Cc2cccc(Cc3cc(C)cc(C)c3O)c2O)c1 | – | 6.11% [at 11.4 µM]
Cc1nc2nc(-c3ccc(Cl)cc3)nn2c(C)c1Cl | – | 24.5%
COc1cc2c(cc1OC)-c1cc(NCc3ccccn3)nc(=O)n1CC2 | – | -28.3%
O=C(CC1CCCC1)Nc1ccc2c(c1)CCC2 | 14.1 µM (active) | –
CCOc1ncccc1C(=O)OCC(=O)Nc1cc(C)ccc1C | – | 0.451% [at 2.29 µM]
CCN1C(=O)C(CC(=O)Nc2ccc(OC)cc2)N(Cc2cccs2)C1=S (configuration not stated) | 3.98 µM (active) | –
CC(C)=CCNc1ncnc2nc[nH]c12 | – | -14.9% [at 11.4 µM]
CCCCOC(=O)CSCC(=O)Nc1cc(C)on1 | – | -0.1% [at 11.4 µM]
CN(CCC(=O)O)S(=O)(=O)c1ccccc1 | – | -26.6% [at 11.4 µM]
O=C(O)c1nc(-c2ccccc2)[nH]c1C(=O)O | – | -3.83% [at 11.4 µM]
Cc1ccc(SCC(=O)Nc2cccc(NC(=O)c3ccco3)c2)cc1 | 22.4 µM (active) | –
